Calls of active or inactive are those of the source.
What was measured:
[1] = compounds binding Alexa647 anti-His antibody – biochemical, small-molecule microarray, 635 nm fluorescence, artefact control for SMM control protein annotation, primary screen (AID 1128); details: higher = more signal;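 further: score merges feature fluorescence with signal-to-noise for each printed compound spot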
[2] = tested on: Human papillomavirus type 1a E7 protein (residues 1-88); assay: HPV1a E7 small-molecule binders, primary screen, biochemical, small-molecule microarray, residues 1-88, 635 nm (AID 1129); details: small-molecule microarray binding, fluorescence 635 nm; higher = more signal
[3] = biological target: Focal adhesion kinase 1 (Homo sapiens) (UniProt Q05397); assay: PTK2 protein binding on printed compound slides – biochemical, small-molecule microarray, 635/667 nm fluorescence, BSA, DTT, primary screen (AID 1130); details: 635 nm fluorescence, higher = more signal;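 further: composite of spot emission at 667 nm and signal to noise over triplicate slides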
[4] = tested on: Fibrinogen (Alexa647-labelled); assay: Alexa647-fibrinogen binding to printed small molecules – biochemical, small-molecule microarray, 635/667 nm fluorescence, artefact control for SMM control-protein annotation, profiling panel (AID 1131); details: fibrinogen-A647 binding fluorescence, higher = more signal;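 further: z-score merges 667 nm fluorescence with per-spot signal-to-noise over triplicate slides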
[5] = biological target: Follistatin (Homo sapiens) (UniProt P19883); assay: FST protein binding to printed compounds – biochemical, small-molecule microarray, 635/667 nm fluorescence, primary screen (AID 1132); details: 635 nm fluorescence, higher = more signal
[6] = biological target: Fibroblast growth factor 2 (Homo sapiens) (UniProt P09038); assay: basic fibroblast growth factor binding to printed compounds – biochemical, small-molecule microarray, 635/667 nm fluorescence, primary screen (AID 1133); details: FGF2, fluorescence 635/667, higher = more signal
[7] = JC-1 mitochondrial potential readout, lung cancer cells – cell-based, A549, JC-1 fluorescence, basal, 24 h, 100 nL, profiling panel (AID 1138); details: higher = more signal;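 further: A549 lung adenocarcinoma cells under basal conditions with no added stimulus; test concentration not given here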
[8] = tested on: Lefty1; assay: Lefty1 protein binding to printed compounds – biochemical, small-molecule microarray, 635/667 nm fluorescence, primary screen (AID 1139); details: fluorescence 635/667, higher = more signal
[9] = tested on: wheat germ agglutinin (Triticum aestivum), Alexa647-labelled; assay: Alexa647-WGA lectin binding to printed small molecules – biochemical, small-molecule microarray, 635/667 nm fluorescence, artefact control for SMM control-protein annotation, profiling panel (AID 1140); details: WGA-A647 binding, 635 nm fluorescence, higher = more signal;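 further: score merges 667 nm feature emission with signal to noise over triplicate slides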
[10] = biological target: Luciferin 4-monooxygenase (Photinus pyralis) (UniProt P08659); assay: inhibition of purified Photinus pyralis luciferase – biochemical, luminescence, purified enzyme, 2006 set, primary screen (AID 1141); details: purified firefly luciferase, SteadyGlo luminescence, 30 min; higher = more signal, called active from +8 up or from −8 down;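 further: cell-free assay with purified firefly luciferase at 100 ng per well in PBS; test concentration not given here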
Sequence of Luciferin 4-monooxygenase (Photinus pyralis) (P08659 whole entry, looked up): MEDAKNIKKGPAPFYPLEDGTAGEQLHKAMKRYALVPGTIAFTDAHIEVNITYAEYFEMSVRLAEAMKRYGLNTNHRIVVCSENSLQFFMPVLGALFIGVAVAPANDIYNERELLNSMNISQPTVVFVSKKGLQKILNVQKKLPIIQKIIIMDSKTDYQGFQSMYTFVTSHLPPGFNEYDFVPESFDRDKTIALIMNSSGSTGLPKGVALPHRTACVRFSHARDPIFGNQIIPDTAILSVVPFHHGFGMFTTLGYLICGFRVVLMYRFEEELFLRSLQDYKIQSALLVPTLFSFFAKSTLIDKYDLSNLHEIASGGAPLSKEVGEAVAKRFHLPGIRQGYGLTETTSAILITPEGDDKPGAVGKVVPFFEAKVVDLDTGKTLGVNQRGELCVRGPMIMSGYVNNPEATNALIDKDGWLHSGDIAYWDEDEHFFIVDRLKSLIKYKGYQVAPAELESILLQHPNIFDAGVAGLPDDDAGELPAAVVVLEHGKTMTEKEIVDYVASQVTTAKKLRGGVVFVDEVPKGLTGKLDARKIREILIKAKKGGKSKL

Sequence of Fibroblast growth factor 2 (Homo sapiens) (P09038 whole entry, looked up): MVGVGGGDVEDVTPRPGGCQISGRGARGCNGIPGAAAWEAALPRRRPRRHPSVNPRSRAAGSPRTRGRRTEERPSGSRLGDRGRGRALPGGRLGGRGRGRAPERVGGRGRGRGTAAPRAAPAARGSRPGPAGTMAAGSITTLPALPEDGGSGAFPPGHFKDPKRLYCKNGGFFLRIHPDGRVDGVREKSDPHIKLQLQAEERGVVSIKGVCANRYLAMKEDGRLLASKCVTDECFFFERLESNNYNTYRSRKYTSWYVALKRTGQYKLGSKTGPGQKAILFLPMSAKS
Sequence of Follistatin (Homo sapiens) (P19883 whole entry, looked up): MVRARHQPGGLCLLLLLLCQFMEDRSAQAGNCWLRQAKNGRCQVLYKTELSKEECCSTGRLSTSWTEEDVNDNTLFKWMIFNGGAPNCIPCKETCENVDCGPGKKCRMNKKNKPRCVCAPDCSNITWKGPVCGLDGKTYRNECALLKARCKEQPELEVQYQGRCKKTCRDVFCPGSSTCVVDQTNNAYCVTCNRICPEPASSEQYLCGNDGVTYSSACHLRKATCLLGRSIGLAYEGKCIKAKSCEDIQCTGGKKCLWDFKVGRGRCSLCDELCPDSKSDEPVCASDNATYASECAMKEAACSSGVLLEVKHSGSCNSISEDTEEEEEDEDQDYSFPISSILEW
Sequence of Focal adhesion kinase 1 (Homo sapiens) (Q05397 whole entry, looked up): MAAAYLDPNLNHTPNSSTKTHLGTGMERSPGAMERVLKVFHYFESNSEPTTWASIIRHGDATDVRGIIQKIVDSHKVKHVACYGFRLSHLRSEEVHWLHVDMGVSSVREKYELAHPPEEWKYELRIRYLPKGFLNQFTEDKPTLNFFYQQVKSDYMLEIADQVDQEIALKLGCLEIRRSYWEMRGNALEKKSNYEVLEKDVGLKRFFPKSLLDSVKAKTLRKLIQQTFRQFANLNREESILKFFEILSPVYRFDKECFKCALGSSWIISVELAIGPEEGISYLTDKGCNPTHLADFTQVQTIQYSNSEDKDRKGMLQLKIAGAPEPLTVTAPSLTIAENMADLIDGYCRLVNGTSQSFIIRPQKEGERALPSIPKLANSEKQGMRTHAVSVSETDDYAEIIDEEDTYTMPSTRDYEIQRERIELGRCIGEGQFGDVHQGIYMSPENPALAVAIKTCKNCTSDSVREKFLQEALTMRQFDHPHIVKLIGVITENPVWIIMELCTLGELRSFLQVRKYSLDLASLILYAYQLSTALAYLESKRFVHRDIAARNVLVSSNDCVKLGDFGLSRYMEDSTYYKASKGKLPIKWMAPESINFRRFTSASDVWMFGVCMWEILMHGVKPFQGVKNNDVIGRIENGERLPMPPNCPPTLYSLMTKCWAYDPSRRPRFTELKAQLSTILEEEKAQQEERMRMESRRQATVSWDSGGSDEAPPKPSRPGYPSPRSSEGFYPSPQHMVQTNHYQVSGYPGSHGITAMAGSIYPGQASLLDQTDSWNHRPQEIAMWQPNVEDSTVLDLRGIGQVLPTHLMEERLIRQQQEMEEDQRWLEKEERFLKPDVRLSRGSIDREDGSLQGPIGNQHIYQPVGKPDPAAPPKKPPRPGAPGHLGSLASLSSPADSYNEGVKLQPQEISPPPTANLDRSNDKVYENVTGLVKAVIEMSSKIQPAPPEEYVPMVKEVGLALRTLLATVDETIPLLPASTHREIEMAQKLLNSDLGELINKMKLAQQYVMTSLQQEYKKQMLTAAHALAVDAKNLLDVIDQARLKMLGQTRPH

SMILES	composite z-score [1]	composite z-score [2]	composite z-score [3]	composite z-score [4]	composite z-score [5]	composite z-score [6]	z-score [7]	composite z-score [8]	composite z-score [9]	z-score [10]
CO[C@H]1O[C@H](CO)[C@@H](OC(=O)c2ccc(Br)cc2)[C@@H]2OC(=O)[C@@H](Cc3ccc4ccccc4c3)C/C=C/C[C@H](Cc3ccc4ccccc4c3)C(=O)O[C@@H]12	1.4	1.2	0.337	-0.216	0.395	-0.311	1.59	-0.345	0.691	-1.28 (inactive)
COC(=O)[C@@]1(Cc2ccc(OC)cc2)[C@H]2c3cc(C(=O)N(C)C)n(Cc4nc5ccccc5[nH]4)c3C[C@H]2CN1C(=O)c1ccccc1	1.39	1.26	1.34	0.991	0.907	-0.295	1.95	-0.117	1.35	2.41 (inactive)
CC(=O)N1Cc2ccccc2C[C@]2(N=C(c3ccc(OCCCO)cc3)O[C@@H]2c2ccccc2)C1=O	2.62	1.2	0.552	0.654	0.743	1.2	0.638	0.036	0.956	-2 (inactive)
CN1C(=O)C2C=CC(C(O)C3CCCCC3)N(N3CCCCC3)C2C1=O (stereo not given)	1.18	1.26	0.542	0.957	1.31	0.182	1.25	0.766	0.774	0.49 (inactive)
CCOC(=O)C[C@H]1[C@H](OC(=O)c2ccc(C(=O)c3ccccc3)cc2)[C@@H](NC(=O)c2ccc3ccccc3c2)c2cc(OCCCO)ccc2N1C(=O)c1ccccc1	0.405	1.13	0.287	0.73	0.599	0.436	0.315	1.14	1.1	-0.204 (inactive)
[N-]=[N+]=Nc1ccccc1[C@H]1OC(c2ccc(OCCCO)cc2)=N[C@@]1(CCS(=O)(=O)c1ccccc1)C(=O)N1CCCCC1	2.65	1.23	0.944	0.989	0.83	-0.0535	-1.11	-0.0647	1.27	-11.7 (active)
O=C1OCCC=C[C@H]2OC34C=CCN(c5ccc(Cl)cc5)C(=O)[C@H]3N(CCCCCO)C(=O)[C@@H]4C12 (stereo not given in full)	3.41	-0.457	-0.226	-0.929	-0.514	-0.297	2.6	-0.314	-0.21	-1.31 (inactive)
CC(C)N1C(=O)[C@@]2(c3ccc([N+](=O)[O-])cc3)CC(=O)N(C3CCCCC3)[C@@H]2c2ccc(CO)cc21	0.111	-0.695	-0.0713	-0.387	1.03	0.356	-0.24	0.297	-0.246	1.1 (inactive)
C=CC[C@@]1(C(=O)N2CCCCC2)N=C(c2ccc(OCCCO)cc2)O[C@@H]1c1ccccc1	2.8	1.2	1.58	0.935	0.939	0.0286	1.9	-0.034	1.08	-0.952 (inactive)
CN(C)CCCNC(=O)[C@@]1(c2ccc([N+](=O)[O-])cc2)CC(=O)N(CC23CC4CC(CC(C4)C2)C3)[C@@H]1c1ccc(CO)cc1	1.03	1.19	0.703	0.807	1.28	0.844	0.742	0.99	0.955	0.292 (inactive)
Cc1ccc(C(C)CC(O)C2C=CC3C(=O)N(c4ccccc4)C(=O)C3N2Nc2ccc(C(C)C)cc2)o1 (stereo not given)	0.953	1.16	0.423	0.59	0.75	-0.14	-0.678	-0.795	1.15	-0.528 (inactive)
COc1cc2c(cc1OC)CN(C(=O)[C@H]1[C@@H]3C(=O)O[C@@H](c4ccccc4)[C@@H](c4ccccc4)N3[C@@H](c3ccc(OCCO)cc3)[C@]13C(=O)Nc1ccc(C#CC4(O)CCCCCC4)cc13)CC2	1.91	1.21	-0.109	0.819	1.46	1.38	-1.42	1.35	1.18	-1.15 (inactive)
C=CC[C@]12N=C(c3ccc(OCCCO)cc3)O[C@H]1c1ccccc1N(C)C2=O	2.7	1.2	1.37	0.325	1.46	0.837	-0.829	0.501	0.675	-7.68 (inactive)
O=C(O)[C@]1(Cc2ccccc2)N=C(c2ccc(OCCCO)cc2)O[C@@H]1c1ccccc1	1.03	-0.0591	0.136	-0.0288	-0.431	-0.846	-0.069	-0.296	-0.218	0.779 (inactive)
CN1C(=O)C2C=CC(C(O)Cc3ccccc3)N(N(c3ccccc3)c3ccccc3)C2C1=O (stereo not given)	0.548	1.17	0.293	0.331	0.307	-0.622	0.54	-0.0212	0.201	-0.397 (inactive)
CC(C)CN1C(=O)[C@@]2(Cc3ccccc31)c1ccccc1C(=O)N(Cc1ccccc1C(F)(F)F)[C@H]2c1ccc(CO)cc1	-0.372	-1.18	-0.315	-0.921	-0.596	-0.425	0.39	0.636	-0.0876	1.11 (inactive)
COC(=O)[C@@]1(Cc2ccc(OC)cc2)[C@H]2c3cc(C(=O)N(C)C)n(Cc4ccccc4)c3C[C@H]2CN1C(=O)c1ccccc1	3.25	1.14	0.649	-0.228	-0.0192	-0.825	2.63	-0.244	0.578	0.84 (inactive)
O=C1O[C@@H](c2ccccc2)[C@@H](c2ccccc2)N2[C@@H](c3ccc(O)cc3)[C@]3(C(=O)Nc4ccccc43)[C@@H](C(=O)Nc3nc4ccccc4s3)[C@H]12	1.07	1.18	0.708	0.975	1.2	0.398	-2.38	0.745	0.634	-1.1 (inactive)
CC=CC(O)C1C=CC2C(=O)N(C)C(=O)C2N1Nc1ccc([N+](=O)[O-])cc1[N+](=O)[O-] (stereo not given)	2.66	-0.935	0.247	-1.22	-0.0096	-0.582	0.533	0.0657	-0.0025	-0.419 (inactive)
CCOC(=O)C1=CC[C@@H](c2ccccc2C(F)(F)F)N(S(=O)(=O)c2ccc(C)cc2)C1	1.62	1.18	0.406	0.836	0.877	0.633	1.9	-0.356	0.989	0.515 (inactive)
CN(C)CCCNC(=O)[C@@]1(C)c2ccccc2C(=O)N(Cc2cc(C(F)(F)F)cc(C(F)(F)F)c2)[C@H]1c1ccc(CO)cc1	-0.216	-0.446	-0.24	-2.28	-0.775	-0.762	-0.0872	-1.03	-0.973	0.386 (inactive)
